ATXN viability: Viability Counterscreen for Primary qHTS for Inhibitors of ATXN expression; AID 651635, 2014; Potency, µM (titrated, usually from 56.7 µM), most hits filed as cytotoxic; hit rate 0.49% among 400,000; S2 cells (HEK-293 line with an ATXN2-luciferase reporter) viability, CellTiter-Fluor protease fluorescence, 24 h; also: nearly all actives have a fitted effect of over 40% in size
GLP-1R agonist: qHTS of GLP-1 Receptor Agonists | Glucagon-like peptide 1 receptor (Homo sapiens), P43220 | Potency, µM (titrated, usually from 45.6 µM), inactives show top-dose activation, actives largely listed as activators | HEK293 GLP-1R CRE-luciferase, luminescence, 4-6 h; cells express a hypersensitive GLP-1R form | AID 624172, 2012 | hit rate 0.007% among 380,000; also: % of control where 0% means no effect
Target sequence (P43220 whole entry, looked up): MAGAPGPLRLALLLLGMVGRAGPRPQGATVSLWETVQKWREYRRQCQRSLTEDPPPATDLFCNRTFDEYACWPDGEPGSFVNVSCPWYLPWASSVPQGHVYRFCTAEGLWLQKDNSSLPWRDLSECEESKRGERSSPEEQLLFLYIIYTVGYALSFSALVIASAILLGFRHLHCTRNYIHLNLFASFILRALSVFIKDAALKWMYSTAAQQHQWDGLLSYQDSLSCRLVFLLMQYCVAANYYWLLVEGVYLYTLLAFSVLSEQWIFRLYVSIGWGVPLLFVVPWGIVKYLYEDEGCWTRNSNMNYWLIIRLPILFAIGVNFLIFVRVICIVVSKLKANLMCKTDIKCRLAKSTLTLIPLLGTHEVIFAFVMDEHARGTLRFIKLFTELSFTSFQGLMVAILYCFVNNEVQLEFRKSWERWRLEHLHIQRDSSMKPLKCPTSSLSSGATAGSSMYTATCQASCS
TGFb SMAD3 inh: qHTS for Inhibitors of TGF-b | HepG2 CAGA-GFP TGF-b/SMAD3 reporter, GFP fluorescence, 18 h; TGF-beta stimulated, 500 pg/mL final | Potency, µM (series often up to 46.1 µM), without a hit: at the top dose activity, negative = inhibition, usual class: inhibitors | hit rate 1.2% among 410,000 | AID 588855, 2011; also: % is scaled to controls: 0 for no effect and ±100 for the full control effect; nearly all actives have a fitted effect of over 65% in size
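Read-out: total well GFP (ex488/em500-530) summed from mean per-cell fluorescence. Cells: HEPG2 CAGA-GFP, 1% FBS DMEM, 18 h at 37 degrees C with 500 pg/mL final TGF-beta. Unstimulated wells served as the full-inhibition control; stimulated DMSO wells = 0%.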
HepG2 tox: qHTS for Inhibitors of TGF-b: Cytotox Counterscreen; HepG2 CAGA-GFP viability, ATP luminescence, 18 h; Potency, µM (doses to about 46.1 µM), for inactives: top-dose activity change, negative = cytotoxicity, most hits filed as cytotoxic; hit rate 0.76% among 410,000
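HepG2 CAGA-GFP cells (1000/well, DMEM with 1% FBS) received compound, then TGF-beta at 500 pg/mL final, and were incubated 18 hours at 37 degrees C. Viability was read by CellTiter-Glo luminescence. Media-only wells were set as complete cell-killing and DMSO as no toxicity.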
ATXN2 expr inh: Primary qHTS for Inhibitors of ATXN expression. hit rate 0.72% among 360,000. HEK-293 ATXN2-luciferase reporter, luminescence, 24 h. AID 1745845, 2022. Potency, µM (top dose mostly 57 µM), for inactives: at the top dose activity change, negative = inhibition, most hits filed as inhibitors; also: % is scaled to controls: 0 for no effect and ±100 for the full control effect; nearly all actives have a fitted effect of over 55% in size
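qHTS (up to 57 uM final) was run with 24 h compound exposure of reporter cells at 37 °C. Each well was multiplexed: SteadyGlo luminescence measured ATXN2-luciferase expression after a fluorogenic Gly-Phe-AFC viability readout (25 uM final).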
GLP1R inv ag: qHTS of GLP-1 Receptor Inverse Agonists (Inhibition Mode); AID 624417, 2012; Potency, µM (series often up to 38.3 µM), for inactives: at the highest dose activity change, negative = inhibition, hits mostly inhibitors; Glucagon-like peptide 1 receptor (Homo sapiens), P43220; HEK293 GLP-1R CRE-luciferase, luminescence, 24 h; GLP-1R form is constitutively active; hit rate 1.6% among 410,000; also: % is scaled to controls: 0 for no effect and ±100 for the full control effect; nearly all actives have a fitted effect of over 55% in size
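Constitutively active GLP-1R drives a cAMP-responsive luciferase in stably transfected HEK293 cells; test compounds are added after overnight (12 h) attachment and left 24 hr, and signal loss in luminescence marks inhibition.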
An asterisk follows results filed as active; i = inactive; ? = inconclusive; . = not tested or not shown; ! = repeats disagree; [ ] = remark or other dose. Most compounds without a hit are left out; they make up all but 3.7% or so of the library. Calls follow the shape of the dose curve; as a rule, active = well fitted curve in the direction sought with a large enough effect; inconclusive = small, poorly fitted or top-dose-only effect, or another doubt; inactive = no such curve, though single readings can be large; an effect the other way counts as inactive or inconclusive. Potency is read from the fitted curve at half-maximal effect.

SMILES | ATXN viability | GLP-1R agonist | TGFb SMAD3 inh | HepG2 tox | ATXN2 expr inh | GLP1R inv ag
O=C(/C=C/c1ccc(Br)cc1)c1ccc(NC2=NCCCS2)cc1 | 31.6µM* | -3.8% | ? | -99.1% | ? | 5.01µM*
C[C@H]1O[C@H](O[C@H]2[C@H](O)[C@@H](O)[C@@H](O[C@H]3[C@H](O)[C@@H](O)[C@H](O)O[C@@H]3CO)O[C@@H]2CO)[C@H](O)[C@@H](O)[C@@H]1N[C@H]1C=C(CO)[C@@H](O)[C@H](O)[C@H]1O | i | . | . | . | 1.7% | .
CCN(CC)CCCNC(=O)CCC(=O)Nc1ccc2nc(N3CCCCC3)cc(C)c2c1 | i | 20.4% | -5.3% | -8.0% | . | ?
CCc1ccc(NC(=O)CC2C(=O)N(c3ccc(Cl)cc3)C(=O)N2Cc2ccco2)cc1 (stereo not drawn) | . | . | ? | -46.0% | . | ?
COc1ccc(C2N(c3ccc(Cl)cc3)N=C(C(C)=O)N(C)N2C(C)=O)cc1 (stereo not drawn) | ? | 8.8% | ? | -3.6% | -21.0% | 10µM*
CCCCCOc1ccccc1CN1C(=O)C(=O)c2cc(C)ccc21 | . | . | -6.6% | -17.5% | . | 0.7%
Cc1ccc(Nc2cc(C)nc3ccccc23)c(C)c1 | i | 6.1% | ? | -30.9% | -34.8% | 10µM*
COc1ccc(Sc2nnc(Cc3ccccc3)c3ccccc23)cc1 | i | 26.6% | -17.9% | 22.8% | ? | 0.0%
Cc1ccc2nc(SCC3CCCCO3)[nH]c2c1 (stereo not drawn) | i | 2.1% | -3.1% | 24.6% | 11.2µM* | 3.55µM*
CN(C)CCCN(C(=O)c1ccc(C(=O)c2ccccc2)cc1)c1nc2ccc(F)cc2s1 | ? | 0.9% | ? | -78.7% | . | ?
Oc1c(C(c2ccccn2)N2CCC(Cc3ccccc3)CC2)cc(Cl)c2cccnc12 (stereo not drawn) | . | 19.3% | 15.8µM* | -47.6% | ? | 29.6%[7.66 µM]
COc1ccccc1CN1CN(S(=O)(=O)c2ccccc2)c2nc3ccccc3nc21 | i | 9.1% | -3.4% | 2.7% | -0.1% | 2.82µM*
Cc1cc(/C=N/n2cnnc2)c(C)n1-c1ccc(OCc2ccc(Cl)cc2)cc1 | ? | 7.9% | ? | -24.2% | -19.0% | 22.8%
COc1ccc(SCC(CC(C)C)N2CCN(C)CCC2=O)cc1 (stereo not drawn) | . | . | -21.6% | -22.1% | . | .
COc1ccc2sc(-c3ccc(N(C)C)cc3)c(C#Cc3cncn3C)c2c1 | . | -1.9% | ? | 8.91µM* | ? | -25.6%
Cc1ccc(NC(=O)C2(c3ccc4c(c3)OC(F)(F)O4)CC2)nc1-c1cccc(C(=O)O)c1 | . | . | . | . | 0.0863µM* | .
CC(=O)c1cccc(Nc2nc(-c3ccccc3)cs2)c1 | i | 4.9% | 1.0% | -9.4% | 96.5% | ?
C[N+](C)(C)c1ccc(/C=C/c2ccnc3ccccc23)cc1 | . | . | ? | 1.6% | . | .
O=C(CCCc1ccccc1)NCCc1ccccc1 | i | 15.4% | 3.3% | -1.1% | . | -3.0%
O=C(C[n+]1cccc2cccc(O)c21)c1ccc(Br)cc1 | . | . | -9.5% | -7.9% | . | .
Nc1cccnc1S(=O)(=O)c1cccc(C(F)(F)F)c1 | i | 2.3% | 19.1% | 9.4% | 0.7% | 12.5%
CC1=C/C(=N\OS(=O)(=O)c2ccccc2)C(C(C)C)=CC1=O | . | -31.7% | ? | -96.6% | ? | ?
O=C(c1cc(COc2cccc(C(F)(F)F)c2)on1)N1CCC(c2ccncc2)CC1 | ? | 16.5% | ? | -42.6% | 14.1µM* | ?
Cc1ccc(C)c(CN2C(=O)c3ccccc3S(=O)c3ccc(C(=O)N4CCN(c5ccccc5F)CC4)cc32)c1 (stereo not drawn) | i | -1.0% | 34.4% | -8.8% | 191.3% | ?
N=c1c2c(ncn1Cc1ccco1)Oc1ccc3ccccc3c1C2c1ccccc1 (stereo not drawn) | . | 1.4% | 0.0% | -2.3% | 22.4µM* | ?
SMILES | ATXN viability | GLP-1R agonist | TGFb SMAD3 inh | HepG2 tox | ATXN2 expr inh | GLP1R inv ag
OC(c1cc(C(F)(F)F)nc2c(C(F)(F)F)cccc12)C1CCCCN1 (stereo not drawn) | . | -24.2% | ? | -96.9% | ? | ?
COc1ccc(OC)c(CCNC(=O)c2cc3c(-c4ccccc4F)nn(C)c3s2)c1 | ? | -0.3% | ? | -41.3% | 25.1µM* | ?
O=C(CSc1nc(-c2ccccc2)[nH]c1-c1ccccc1)Nc1ccc2c(c1)OCCO2 | . | . | ? | 10µM* | ? | ?
CCCCc1cc2c(=O)c(C(=O)OC)c[nH]c2cc1OCc1ccccc1 | i | 1.1% | . | . | . | .
Cc1cccc(NC(=O)c2c([N+](=O)[O-])c(C(C)(C)C)nn2C)c1 | i | 0.5% | -11.2% | 2.7% | -8.8% | 5.01µM*
Cc1oc2ncn(C)c(=O)c2c1C(=O)N(C)c1ccccc1F | i | . | 2.3% | 1.1% | 6.5% | ?
COC/C=C/C1=CC2=CC(=O)C(C)(OC(=O)c3cnc4ccccc4n3)C(=O)C2=CN1Cc1ccccc1 (stereo not drawn) | . | 2.5% | 11.2µM* | -17.4% | ? | 22.4%
CC1(C)COCN1S(=O)(=O)c1ccc(C(=O)Nc2nnc(-c3ccc(Cl)s3)o2)cc1 | ? | -14.3% | -9.4% | -4.6% | 7.94µM* | ?
COc1ccccc1NC(=O)COc1ccc(-c2nn(C)c(=O)c3ccccc23)cc1 | i | 28.4% | 7.94µM*! | -0.6% | ? | 29.3%
O=C(CSc1nc2c(oc3ccccc32)c(=O)[nH]1)Nc1cccc(Cl)c1 | ? | . | 11.2µM* | -61.9% | 10.4% | ?
CC(C)OCCCN1C(=O)c2[nH]nc(-c3ccccc3O)c2C1c1cccc(OCc2ccccc2)c1 (stereo not drawn) | . | . | ? | 15.8µM* | . | ?
Cc1cc(C)n(C(=O)c2cccc([N+](=O)[O-])c2C)n1 | i | -2.4% | 12.9% | -6.8% | . | 18.1%
Nc1c(N(CCC2=CCCCC2)C(=O)COc2ccc(F)cc2Cl)c(=O)[nH]c(=O)n1Cc1ccccc1 | . | 3.2% | 3.16µM* | 3.55µM* | 11.2µM* | -35.8%
O=C(COc1ccccc1Cl)Nc1ccc(N2CCCC2)cc1 | i | 14.3% | 5.8% | -19.5% | 0.5% | 48.3%
